Screens (PubChem BioAssay)
Marburg entry inh = qHTS for inhibitors of binding or entry into cells for Marburg Virus. Potency, µM (top dose mostly 37.8 µM), actives largely listed as inhibitors. 1.8% of 300,000 active. Marburg virus pseudotyped entry inhibition, cell reporter; calls by dose curve; tested in HEK293 cells
FMDV inh = High Throughput Screening for Foot and Mouth Disease Virus Antivirals; FMDV antiviral cell-based qHTS; Potency, µM (titrated, usually from 57.9 µM), most hits filed as inhibitors; 1.2% of 410,000 active; calls by dose curve; tested in HEK293T cells; note: read-out not given here; nearly all actives have a fitted effect of over 45% in size
VACV mCherry inh = qHTS for Stage-Specific Inhibitors of Vaccinia Orthopoxvirus: mCherry Reporter Primary qHTS. Vaccinia virus mCherry reporter infection, fluorescence. Potency, µM (highest dose often 36.5 µM), usual class: inhibitors. 0.63% of 310,000 active. AID 720579, 2013; calls by dose curve; tested in A549 cells; note: nearly all actives have a fitted effect of over 35% in size
LASV entry inh = qHTS for Inhibitors of binding or entry into cells for Lassa Virus. Lassa virus pseudotype entry inhibition, cell reporter. Potency, µM (doses to about 37.9 µM), usual class: inhibitors. 1.2% of 300,000 active. AID 540256, 2011; calls by dose curve; tested in HEK293 cells; note: nearly all actives have a fitted effect of over 50% in size
Vaccinia Venus = qHTS for Stage-Specific Inhibitors of Vaccinia Orthopoxvirus: Venus Reporter Primary qHTS; Vaccinia virus Venus reporter expression, fluorescence; Potency, µM (highest dose often 36.5 µM), hits mostly inhibitors; 0.46% of 330,000 active; calls by dose curve; tested in A549 cells; note: nearly all actives have a fitted effect of over 30% in size
Hits are given with their value; - = inactive; ? = inconclusive; . = no result given; ! = a repeat was not active; [ ] = remark or other dose. In the library only some 3.2% were active in any assay of this set; here they are far more common.

SMILES	Marburg entry inh	FMDV inh	VACV mCherry inh	LASV entry inh	Vaccinia Venus
COc1ccc(-n2c(C)cc(/C=N/Nc3nc(N4CCOCC4)nc(N4CCOCC4)n3)c2C)cc1	7.31µM	?	-	?	-
CCOC(=O)C1CCN(Cc2cnc(Oc3ccc(OC)cc3)s2)CC1	-	-	.	1.46µM	.
CCN(CC)C(=O)CSc1nc2cc3c(cc2c(=O)n1Cc1ccc(C(=O)NCCc2ccc(OC)c(OC)c2)cc1)OCO3	.	-	-	-	-
O=C(CNc1ccc(C(F)(F)F)cc1)Nc1cccc(S(=O)(=O)N2CCCC2)c1	.	-	.	.	.
O=S(=O)(O)c1cc(O)c2c(O)c(N=Nc3cc(Cl)ccc3O)c(S(=O)(=O)O)cc2c1	?	12.6µM	-	?	-
COc1ccc(OC)c2c(/C=C/c3c(C)[nH]c4ccccc34)ccnc12	.	.	12.6µM	.	-
CCCCOC(=O)Nc1ccc(N2CCOCC2)cc1	?	-	.	-	.
CCc1nc2c(OCc3ccc(Cl)cc3)cccn2c1N(C)C(=O)c1ccco1	.	28µM	?	.	?
CCOC(=O)c1ccc([N+](=O)[O-])c(CS(=O)(=O)c2ccc(Cl)cc2)c1	.	-	.	.	.
Cc1oc(-c2ccccc2)cc1C(=O)NC1CCN(Cc2ccccc2)CC1	?	?	-	-	-
O=C(Cc1ccc(Cl)cc1)NCCc1c[nH]c2ccccc12	.	-	.	.	.
Cc1cc[n+](CCC2CCCCC2)cc1	.	.	-	.	?
COc1ccc(NS(=O)(=O)c2ccc(N3CCOCC3)c(NC(=O)c3ccc(OC)cc3)c2)cc1	?	-	?	?	-
CCCCCCN1CCN(C2CN(Cc3ccc(C)cc3)S(=O)(=O)C2)CC1 (stereo not given)	.	-	-	6.28µM	-
O=C(NCC1CC1)c1cc(-c2ccccc2)nn1CC1CC(c2cccc([N+](=O)[O-])c2)=NO1 (stereo not given)	.	-	-	.	-
O=C(c1cc(-c2ccc(O)cc2)on1)N1CCCC1	11.2µM	-	-	?	-
COC(=O)c1ccc(CN2C(=O)[C@@]3(CC(C)=CC[C@@H](COc4ccccc4)O3)c3ccccc32)cc1	-	.	.	.	.
COc1ccc(NC(=O)Cn2ncc(Cl)c(Cl)c2=O)cc1S(=O)(=O)N1CCOCC1	?	40µM	-	?	-
C#CCCCO/N=C1\C[C@@H](O)[C@@H](O)[C@@H]2[C@@H]3C(=O)N(c4ccc(F)cc4F)C(=O)[C@@H]3CC[C@H]12	-	.	.	.	.
COc1ccc(N2Cc3cccc(C(=O)Nc4ccc(C(C)C)cc4)c3C2=O)cc1	?	-	-	-	-
COc1ccc(NC(=O)c2c(NC(=O)C(F)(F)F)sc3c2CCCCC3)cc1	.	-	-	3.2µM	-
O=C(c1nc2ncccn2n1)N1CCOc2ccc(C(O)C(c3ccccc3)c3ccccc3)cc2C1 (stereo not given)	.	-	-	.	-
Oc1ccccc1Nc1nc(NCC2CCCO2)c2ccccc2n1 (stereo not given)	15µM	?	.	?	.
CC(=O)Nc1ccc(S(=O)(=O)N(c2cccnc2)S(=O)(=O)c2ccc(NC(C)=O)cc2)cc1	?	-	.	0.82µM	.
CC1=[N+](C)c2c(ccc3cccnc23)C1(C)C	?	?	-	5.6µM	-
SMILES	Marburg entry inh	FMDV inh	VACV mCherry inh	LASV entry inh	Vaccinia Venus
Cc1ccc(C(=O)N[C@@H](C)CN2C3=NC[C@H](C(C)C)N3C[C@H]2Cc2ccc(O)cc2)cc1Br	.	-	-	.	-
O=C1CCCN1c1ncc(S(=O)(=O)c2ccc([N+](=O)[O-])cc2)s1	-	?	11.2µM	-	?
COc1ccc(C(=O)/C=C/c2ccc(O)cc2)cc1	.	-	-	.	-
CC1=C[C@@H](COCc2ccccc2)O[C@@]2(C1)C(=O)N(Cc1ccccc1C(F)(F)F)c1ccccc12	-	.	.	.	.
CC(=O)N1CCN(c2cc(-c3ccccc3)nc3cc(-c4cccc(Cl)c4)nn23)CC1	.	18µM	?	.	?
Cc1nn(-c2ccccc2)c(C)c1/C=C1\C(=O)N(C)C(=S)N1C	?	-	-	-	-
CCOC(=O)N1CCN(c2ncc3c(n2)CC(c2ccc(OC)c(OC)c2)CC3=O)CC1 (stereo not given)	-	14.1µM	-	-	-
Cc1ccc(Cl)cc1N1CCN(C(=O)C2CCN(S(=O)(=O)c3cccnc3)CC2)CC1	?	15.8µM	?	?	?
Cc1cc(C)cc(NS(=O)(=O)c2ccc(NC(=S)NC(=O)c3ccc(Br)o3)cc2)c1	16µM	-	.	-	?
O=C(C[n+]1ccccc1Cl)c1ccc2c(c1)CCCC2	.	.	-	.	-
CCCCCN=C(N)N/N=C/c1c[nH]c2ccc(OC)cc12	.	?	?	.	11µM!
C=CCOC(=O)C1=C(C)NC(SCC(=O)Nc2ccc(C)c(Cl)c2)=C(C#N)[C@@H]1c1ccco1	10µM	.	.	.	.
OCCNCc1c(OCc2ccc(Cl)cc2)ccc2ccccc12	5.62µM	-	-	?	-
Cc1ccc(S(=O)(=O)c2cc3c(=O)n4cccc(C)c4nc3n(Cc3ccncc3)c2=N)cc1	.	-	.	.	.
CCOC(=O)N/N=C\c1ccc([N+](=O)[O-])o1	-	.	-	-	?
CCOC(=O)/C=c1\s/c(=C(/C#N)C(=O)OCC)n(-c2ccccc2)c1=O	-	.	.	.	.
C#CC(C)(CC)NC(=O)Cn1nnc(-c2ccc(OCc3ccccc3F)cc2)n1 (stereo not given)	?	-	?	-	11.2µM
CC1(C)C(=O)C=C[C@@]2(C)C1=C(O)C(=O)[C@@]1(C)C2CC[C@@]2(C)C(c3ccoc3)C[C@H]3O[C@@]321 (stereo not given in full)	.	10µM	?	.	?
CCN1CCN(c2ncc3c(n2)CCN(Cc2ccc(OC)c(OC)c2)C3)CC1	.	-	-	-	-
O=C(NC1CCN(Cc2ccccc2)CC1)c1ccc(Cn2c(=S)[nH]c3ccc(N4CCOCC4)cc3c2=O)cc1	2.82µM	-	-	?	-
CN(CCC#N)C(=O)COC(=O)c1ccc(Cl)c(S(=O)(=O)N(C)c2ccccc2)c1	-	-	-	-	-
COc1ccc(C(=O)C(CN2CCOCC2)c2ccccc2)cc1F (stereo not given)	8.91µM	?	10µM	?	12.6µM
COc1cc2c(NC3CCN(C)CC3)nc(N3CCCN(C)CC3)nc2cc1OCCCC(C)C	.	.	?	.	12.6µM
CC(C)n1cc(CN2CCCC(C(=O)Nc3cccc(-c4cc5ccccc5[nH]4)c3)C2)cn1 (stereo not given)	?	?	11µM	7.1µM	?
CN(Cc1c(F)cccc1Cl)C(=O)c1cccc(S(=O)(=O)N2CCN(Cc3ccccc3)CC2)c1	.	-	.	.	.
CC1CN(c2ccccc2)CCN1C(=O)c1cc(COc2c(F)cccc2F)on1 (stereo not given)	.	-	.	.	.
C/C(=N\NC(=O)c1cc(-c2cccc([N+](=O)[O-])c2)n[nH]1)c1ccccc1O	?	-	10µM	?	?
Cc1cccc(N2CCN(C(=O)c3ccc4nc(-c5ccco5)c(-c5ccco5)nc4c3)CC2C)c1 (stereo not given)	?	25.1µM	.	?	.
COc1ccc(C(=O)CSc2nn3c(=O)c(C(C)(C)C)nnc3s2)cc1	-	14.1µM	.	-	-
O=C(C[n+]1cccc(Br)c1)c1ccc(I)cc1	.	.	-	.	-
